From PubChem
Rab9 prom act = activates the Rab9 promoter. Huh7 Rab9 promoter-luciferase reporter, luminescence, 24 h. Potency, µM (highest dose often 9.22 µM), actives largely listed as activators. hit rate 2.8% among 320,000. AID 485297; further: nearly all actives have a fitted effect of over 60% in size
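Measured in stably transfected Huh7 cells bearing a Rab9 promoter–luciferase construct: 24 h compound treatment at 37 °C, followed by luminescence detection.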
FLuc modulator = inhibits or activates purified firefly luciferase, miR-21 counter-screen; P08659; purified FLuc, Km substrates, luminescence inhibition; Potency, µM (series often up to 57.5 µM), hits mostly inhibitors; hit rate 6.9% among 360,000; further: nearly all actives have a fitted effect of over 55% in size
Target sequence (P08659 whole entry, looked up): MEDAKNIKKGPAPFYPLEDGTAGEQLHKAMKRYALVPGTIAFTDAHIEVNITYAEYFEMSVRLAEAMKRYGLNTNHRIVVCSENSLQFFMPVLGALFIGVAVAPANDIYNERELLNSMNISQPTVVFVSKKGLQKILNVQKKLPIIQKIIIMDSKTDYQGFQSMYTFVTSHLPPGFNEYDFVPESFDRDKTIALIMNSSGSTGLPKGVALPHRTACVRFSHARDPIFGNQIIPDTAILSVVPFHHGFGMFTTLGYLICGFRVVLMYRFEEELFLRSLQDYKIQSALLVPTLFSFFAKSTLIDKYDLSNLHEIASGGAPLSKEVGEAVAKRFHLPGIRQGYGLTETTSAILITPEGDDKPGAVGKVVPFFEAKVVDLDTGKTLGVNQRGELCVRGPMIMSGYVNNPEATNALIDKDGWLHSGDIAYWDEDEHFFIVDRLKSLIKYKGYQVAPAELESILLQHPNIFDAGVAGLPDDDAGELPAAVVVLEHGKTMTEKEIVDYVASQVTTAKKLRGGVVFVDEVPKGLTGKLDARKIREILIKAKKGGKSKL
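Biochemical qHTS of compounds, final roughly 60 µM downward over six points, against 10 nM purified firefly luciferase using Km concentrations of substrates (10 uM D-luciferin, 10 uM ATP) in Tris acetate pH 7.5 buffer; luminescence output.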
NPC1 promoter act = activates the NPC1 promoter; Huh7 NPC1 promoter luciferase reporter, 24 h; Potency, µM (highest dose often 9.22 µM), most hits filed as activators; hit rate 2.4% among 320,000; AID 485313; further: nearly all actives have a fitted effect of over 60% in size
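In 1536-well qHTS, Huh7 cells harboring an NPC1 promoter–luciferase construct received compound for 24 h; activation was quantified by luminescence following luciferase reagent addition.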
SMN2 splice enh = enhancers of SMN2 splice variant expression. HEK293 SMN2-luciferase splicing reporter, luminescence, 30-36 h. Potency, µM (series often up to 46.1 µM), actives largely listed as activators. hit rate 2.8% among 210,000; further: nearly all actives have a fitted effect of over 55% in size
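qHTS luciferase splicing reporter: luminescence rises when SMN2 exon 7 is included in transfected HEK293 cells. Compound exposure lasted 30-36 h at 37C, with 4.5 mM final sodium butyrate as control, followed by a ONE-Glo read.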
ELG1 genotox = inducers of genotoxicity in HEK293T ELG1-luciferase cells. HEK293T ELG1-luciferase reporter, luminescence, 16 h. hit rate 1.3% among 330,000. AID 504466. Potency, µM (doses to about 46 µM), hits mostly activators; further: nearly all actives have a fitted effect of over 60% in size
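16 hr compound incubation (37 °C, 5% CO2) of HEK293T cells carrying luciferase-tagged ELG1; luciferase then measured by ONE-Glo luminescence after 30 min at RT.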
KinaseGlo FLuc = Kinase-Glo luciferase inhibition (counter-screen). Kinase-Glo luciferase, ATP luminescence, 8 min. Q27757. hit rate 0.28% among 200,000. Potency, µM (top dose mostly 38.3 µM), most hits filed as inhibitors; further: nearly all actives have a fitted effect of over 60% in size
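Light output from Kinase-Glo luciferase with luciferin and 10 uM ATP in 50 mM imidazole pH 7.2, KCl, MgCl2, Tween 20, BSA; compound pin-delivered, 8-min ambient incubation, then luminescence read.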
Hits are given with their value; i = inactive; ? = inconclusive; nt = no result shown; [ ] = dose if it differs, or a comment. Compounds with a hit are over-represented: about 7.3% of the library has one in this group of screens. The call rests on the fitted dose curve; in most records, active means well fitted curve in the direction sought with a large enough effect; inconclusive means small, poorly fitted or top-dose-only effect, or another doubt; inactive means no such curve, though single readings can be large; an effect the other way counts as inactive or inconclusive.

SMILES | Rab9 prom act | FLuc modulator | NPC1 promoter act | SMN2 splice enh | ELG1 genotox | KinaseGlo FLuc
CCC(C)(C)C(=O)Nc1nnc(CCc2ccccc2)s1 | 4µM | ? | 2.8µM | nt | 21µM | nt
CN(C)c1ccc(/C=C/C=C2/SC(=S)N(c3ccccc3)C2=O)cc1 | ? | 4.8µM | ? | i | i | ?
Cc1nn(-c2ccccc2)c2nc(C3CC3)cc(C(=O)Nc3cccc(F)c3)c12 | nt | i | nt | nt | nt | nt
O=C(N/N=C/c1ccc(-c2ccc(S(=O)(=O)Nc3ncccn3)cc2)o1)c1cc2ccccc2cc1O | i | 21µM | i | ? | i | i
O=C(Nc1cccc(Cl)c1Cl)c1ccc2c(c1)N(Cc1cccc(Cl)c1)C(=O)c1ccccc1S2(=O)=O | nt | i | nt | nt | nt | nt
CCC(Sc1ncc(S(=O)(=O)c2ccc(Cl)cc2)c(=O)[nH]1)C(=O)Nc1ccc(OC)cc1 (configuration not stated) | nt | ? | nt | i | nt | nt
Cc1ccc(Cn2nc(C)c(NC(=O)c3nn(C)cc3Cl)c2C)cc1 | i | i | i | i | i | i
CC(C)(C)c1csc(NC(=O)c2ccc(Br)o2)n1 | ? | 27µM | ? | nt | i | nt
COc1ccc(C(=O)Nc2cc(S(=O)(=O)c3ccc(Cl)cc3)c(O)c(C)c2C)cc1 | nt | 8.5µM | nt | i | nt | nt
COc1ccc(/C=N/NC(=O)c2ccc[nH]2)cc1 | 1.6µM | 5.4µM | 2.5µM | nt | 8.2µM | nt
CCCn1c(CCC(=O)Nc2cc(Cl)c(OC)cc2OC)nc2cccnc21 | nt | i | nt | i | nt | nt
COc1cccc(C(=O)NNC(=O)c2ccccc2)c1 | 3.5µM | ? | 2.5µM | nt | 12µM | nt
Cc1cccc(NC(=O)c2ccc(COc3ccccc3)o2)n1 | i | 16.9µM | i | nt | i | nt
COC(=O)/C(=C1/Oc2ccc(C(C)(C)C)cc2S1)C(F)(F)F | ? | 4.8µM | ? | i | ? | i
CCc1ccccc1NC(=O)CSc1ncc(S(=O)(=O)c2ccccc2)c(=O)[nH]1 | nt | ? | nt | i | nt | nt
CCOc1ccc(-c2cc(C(=O)N/N=C/c3cccnc3)c3ccccc3n2)cc1 | ? | 0.38µM | i | nt | i | nt
CCOc1nc(C)ccc1-c1noc(-c2ccco2)n1 | ? | i | ? | i | ? | i
CC(C)n1c(NCc2ccccc2O)nc2ccccc21 | i | i | i | nt | i | nt
O=C(/C=C/c1ccccc1Cl)c1ccc[nH]1 | i | 7.6µM | i | i | ? | i
O=C(NCC(c1ccco1)S(=O)(=O)c1cccs1)c1ccccc1 (configuration not stated) | nt | i | nt | nt | nt | nt
Cc1ccc(NC(=O)Cn2cc(C(=O)c3cccs3)c3ccccc32)cc1C | nt | i | nt | ? | nt | nt
Nc1nc(N)c(N=Nc2ccc(C(=O)O)c(O)c2)c(N)n1 | nt | nt | nt | i[9.22 µM] | nt | i[7.66 µM]
CCOC(=O)c1ccc(NC(=O)CCC(=O)N2Cc3ccccc3Oc3ncccc32)cc1 | nt | i | nt | nt | nt | nt
Cc1ccc(NC(=O)C2=NNC(=O)CC2)cc1F | ? | ? | ? | nt | i | nt
Cc1ccc(/C(N)=N/OC(=O)c2cccc(Cn3cc(C(F)(F)F)ccc3=O)c2)cc1 | i | 21.3µM | ? | nt | i | nt
SMILES | Rab9 prom act | FLuc modulator | NPC1 promoter act | SMN2 splice enh | ELG1 genotox | KinaseGlo FLuc
CC(=O)Nc1cc(NC(C)=O)cc(C(=O)OCC(=O)c2ccc3c(c2)OCO3)c1 | i | i | i | nt | i | nt
Cc1ccc2nc(-c3ccc(NC(=O)CSc4ccccc4)cc3)[nH]c2c1 | 2.5µM | ? | 1.6µM | 3.5µM | ? | i
COc1ccc(-c2cn3nc4c(nc3n2)CCCC4)cc1 | 0.35µM | 0.54µM | 0.45µM | ? | ? | i
Clc1ccc(OCc2nc3ccccc3[nH]2)cc1 | 1.1µM | 3.4µM | 2µM | 11µM | ? | i
c1ccc(Cc2nc3ccccc3[nH]2)cc1 | i | i | i | nt | i | nt
COC(=O)c1cc(NC(=O)/C=C/c2ccc3c(c2)OCO3)cc(C(=O)OC)c1 | i | i | i | ? | i | i
O=C(c1ccc(Br)cc1)c1cn[nH]c1-c1ccccc1O | i | i | i | nt | i | nt
COc1ccc(-c2cc(C(=O)NC3CCCCC3)no2)cc1OC | i | i | i | nt | i | nt
Cc1ccc(S(=O)(=O)c2cnc(SCC(=O)Nc3ccc4c(c3)OCCO4)[nH]c2=O)cc1 | nt | 11µM | nt | i | nt | nt
O=C(Nc1c(C(=O)Nc2cccc(F)c2)oc2ccccc12)c1ccc2c(c1)OCO2 | i | 8.49µM | i | i | ? | i
COc1ccc(C(=O)NCC(=O)OCc2csc(-c3ccccc3)n2)cc1 | i | 17µM | i | i | i | i
O=C(O)c1ccccc1-c1ccccc1C(=O)Nc1ccc(F)cc1 | i | i | i | nt | i | nt
COc1cccc(NC(=O)C2CCN(c3nc4ccccc4nc3C(F)(F)F)CC2)c1 | nt | i | nt | nt | nt | nt
Cc1noc(NS(=O)(=O)c2ccc(N/C=C/C(=O)c3ccc4c(c3)OCO4)cc2)c1C | i | 11µM | i | i | i | i
Cc1ccccc1OCc1nnc(SCc2cc(=O)c3cccc(F)c3[nH]2)n1C | nt | i | nt | nt | nt | nt
O=C(O)NCC1CCCCC1 (tested in a mixture with another compound) | nt | nt | nt | i[9.22 µM] | nt | i[7.66 µM]
COc1ccc(CCC(=O)NCc2ccc3c(c2)CCN3C(=O)c2cccc(C)c2)cc1 | nt | i | nt | nt | nt | nt
O=C(/C=C/c1ccccc1[N+](=O)[O-])NNC(=O)c1ccncc1 | i | nt | i | nt | i | nt
CCc1noc(C)c1C(=O)Nc1nc2c(C)cc(C)cc2s1 | i | 11µM | i | nt | i | nt
COc1ccc(/C=C/C(=O)Nc2cccc(S(=O)(=O)NC3=NCCCCC3)c2)cc1 | i | 0.67µM | ? | nt | i | nt
COC(=O)C(Cc1ccc(O)cc1)NC(=O)c1ccc2c(c1)OCCO2 (configuration not stated) | i | 1.3µM | i | nt | ? | nt
Cc1ccc(C(=O)Nc2cccc(-c3ccc(N4CCOCC4)nn3)c2)cc1[N+](=O)[O-] | 3.2µM | ? | ? | nt | ? | nt
O=c1[nH]nc(-c2ccc(F)cc2)cc1-c1ccccc1 | i | i | i | nt | i | nt
c1ccc(CNc2ncnc3c2ncn3C2CCCCO2)cc1 (configuration not stated) | ? | 26.9µM | ? | ? | ? | i
O=C(Nc1ncccc1O)c1cc2ccccc2o1 | 0.631µM | 3.38µM | 3.16µM | nt | ? | nt
Cc1csc2nc(CSc3nc4ccccc4o3)cn12 | ? | 21.3µM | 3.98µM | i | ? | i
